{
  "source": "PubChem BioAssay (NCI)",
  "note": "Compounds without any hit were thinned out: in the full panel of roughly 83,000, 20% have a hit.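 Step 1: grow cells in 96-well plates. Step 2: add test compound at a single concentration. Step 3: incubate 48 h. Step 4: record percent growth.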 Unmarked numbers belong to inactive results. Activity calls are given as the source filed them. How the source made its calls: active means growth percent below 10; inactive means the rest.",
  "data": [
    {"system": "MDA-MB-468 breast", "test": "NCI-60 one-dose screen, 48 h (100 = growth as untreated, 0 = no growth, -100 = all killed)", "conditions": "10 µM unless noted", "values": [
      {"smiles": "O=C(Nc1ccc(-n2cc(-c3ccncc3)c(-c3ccc(O)c(Cl)c3)n2)cc1)Nc1ccc(Cl)c(C(F)(F)F)c1", "growth": "-6.63% (active)"},
      {"smiles": "O=C(CC(C(=O)c1ccccc1)N1CCN(Cc2ccccc2)CC1)c1ccccc1", "note": "(stereo unspecified)", "growth": "70.1%"},
      {"smiles": "Oc1c(Br)cc(Br)c2ccc(Cn3cc(-c4ccc(C(F)(F)F)cc4)nn3)nc12", "growth": "30.8%"},
      {"smiles": "C=C(C)[C@@H]1CC[C@]2(C(=O)N3CCN(C)CC3)CC[C@]3(C)[C@H](CC[C@@H]4[C@@]5(C)C/C(=C/c6ccc(C(F)(F)F)cc6)C(=O)C(C)(C)[C@@H]5CC[C@]43C)[C@@H]12", "growth": "107%"},
      {"smiles": "COc1ccc(Cn2cc3c(c2-c2cc(OC)c(OC)c(OC)c2)CCc2c(CN4CCCC4)noc2-3)cc1", "growth": "50.7%"},
      {"smiles": "CC(C)NC1CCC(Nc2ccnc3cc(Cl)ccc23)CC1", "note": "(stereo unspecified)", "growth": "62.3%"},
      {"smiles": "Cc1ccc(S(=O)(=O)N/N=C2\\CCCc3ccccc32)cc1", "growth": "95.7%"},
      {"smiles": "Cc1nn(-c2ccc(Cl)cc2)c(=O)n1CCOc1ccccc1Cl", "growth": "105%"},
      {"smiles": "C=C(C)[C@@H]1CC[C@]2(C)[C@H](CC=C3[C@@H]4CC(C)(C)CC[C@]4(C=O)CC[C@]32C)[C@@]1(C)CCCN", "growth": "51.3%"},
      {"smiles": "CC(C)Sc1nc(-c2ccccc2)c(C#N)c(N2CCOCC2)n1", "growth": "80.9%"},
      {"smiles": "COC(=O)/C(=C\\c1c(C)[nH]c2ccccc12)S(=O)(=O)c1ccccc1", "growth": "23.4%"}
    ]}
  ]
}
